Two sequences from paper PMC7862700, “An all-to-all approach to the identification of sequence-specific readers for epigenetic DNA modifications on cytosine” can be followed below.

Holding throughout (test): DAPPL (digital affinity profiling via proximity ligation, sequencing); 10 mM Tris-HCl pH 7.5, 50 mM NaCl, 1 mM DTT, 4% glycerol, room temperature, 30 min; GST-TFs on glutathione beads, 16-mer random dsDNA library, 0.1% formaldehyde crosslink after washing; high values mean tight binding
Common to all, as to settings: protein: recombinant; tags: N-terminal GST; dsDNA, one strand shown

One test addresses T1, FLI1 (Homo sapiens, UniProt Q01543 1-452).
T1 sequence: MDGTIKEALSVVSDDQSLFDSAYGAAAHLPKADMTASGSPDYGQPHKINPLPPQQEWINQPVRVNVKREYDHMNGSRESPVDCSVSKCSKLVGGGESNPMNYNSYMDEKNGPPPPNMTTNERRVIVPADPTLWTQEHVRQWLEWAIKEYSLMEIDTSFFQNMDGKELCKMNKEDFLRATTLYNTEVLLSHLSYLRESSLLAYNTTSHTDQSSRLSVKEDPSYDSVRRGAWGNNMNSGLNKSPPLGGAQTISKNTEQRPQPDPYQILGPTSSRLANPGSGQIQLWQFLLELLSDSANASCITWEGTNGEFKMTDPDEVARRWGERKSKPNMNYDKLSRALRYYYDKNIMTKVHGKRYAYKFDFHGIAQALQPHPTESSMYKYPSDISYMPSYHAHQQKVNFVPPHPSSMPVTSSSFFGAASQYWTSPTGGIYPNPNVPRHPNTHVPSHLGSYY
In outline: (§1)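 Binding signal is defined as a hexamer's read frequency for one factor over its frequency for the tag-only sample. To obtain reads, GST-fused human transcription factors were expressed in yeast, captured on glutathione beads, barcoded with DNA and pooled with that sample. Pools met 200 nmole of a 16-mer random double-stranded DNA library in Tris/NaCl/DTT/glycerol buffer for 30 min at room temperature before washing, 0.1% formaldehyde crosslinking, proximity ligation (BsaI/T4 ligase, 1 h, 37 °C), PCR and Illumina NextSeq500 sequencing.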

In a further test the target is T2, ELK1 (Homo sapiens, UniProt P19419 1-428).
T2 sequence: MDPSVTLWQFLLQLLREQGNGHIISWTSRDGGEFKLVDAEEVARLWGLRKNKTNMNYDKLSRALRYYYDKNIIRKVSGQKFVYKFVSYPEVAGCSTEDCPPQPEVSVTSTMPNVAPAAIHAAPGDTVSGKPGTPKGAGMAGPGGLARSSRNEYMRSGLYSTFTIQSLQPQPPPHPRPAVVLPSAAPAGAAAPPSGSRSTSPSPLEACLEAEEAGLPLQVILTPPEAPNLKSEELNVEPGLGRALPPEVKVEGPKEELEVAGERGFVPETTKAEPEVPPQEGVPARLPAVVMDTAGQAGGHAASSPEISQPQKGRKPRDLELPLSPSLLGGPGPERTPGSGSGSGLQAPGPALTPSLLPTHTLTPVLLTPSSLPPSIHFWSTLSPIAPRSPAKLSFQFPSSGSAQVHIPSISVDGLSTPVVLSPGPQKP
In outline:
as §1

The next test addresses T3, GABPA (Homo sapiens, UniProt Q06546 1-454).
T3 sequence: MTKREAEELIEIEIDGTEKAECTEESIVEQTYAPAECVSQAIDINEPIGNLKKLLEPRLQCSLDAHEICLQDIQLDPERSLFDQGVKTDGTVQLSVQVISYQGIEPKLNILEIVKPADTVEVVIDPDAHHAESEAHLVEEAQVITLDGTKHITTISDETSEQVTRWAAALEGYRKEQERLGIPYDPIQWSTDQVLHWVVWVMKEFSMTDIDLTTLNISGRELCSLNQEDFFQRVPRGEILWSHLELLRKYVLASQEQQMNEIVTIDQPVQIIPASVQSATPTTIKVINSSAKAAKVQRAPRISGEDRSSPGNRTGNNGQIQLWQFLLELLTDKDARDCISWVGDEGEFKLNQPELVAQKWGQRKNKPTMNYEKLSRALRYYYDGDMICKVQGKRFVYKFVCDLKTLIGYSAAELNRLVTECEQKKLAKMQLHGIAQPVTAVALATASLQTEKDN
In outline: as §1

The next test concerns the target T4, ERG (Homo sapiens, UniProt P11308 1-479).
T4 sequence: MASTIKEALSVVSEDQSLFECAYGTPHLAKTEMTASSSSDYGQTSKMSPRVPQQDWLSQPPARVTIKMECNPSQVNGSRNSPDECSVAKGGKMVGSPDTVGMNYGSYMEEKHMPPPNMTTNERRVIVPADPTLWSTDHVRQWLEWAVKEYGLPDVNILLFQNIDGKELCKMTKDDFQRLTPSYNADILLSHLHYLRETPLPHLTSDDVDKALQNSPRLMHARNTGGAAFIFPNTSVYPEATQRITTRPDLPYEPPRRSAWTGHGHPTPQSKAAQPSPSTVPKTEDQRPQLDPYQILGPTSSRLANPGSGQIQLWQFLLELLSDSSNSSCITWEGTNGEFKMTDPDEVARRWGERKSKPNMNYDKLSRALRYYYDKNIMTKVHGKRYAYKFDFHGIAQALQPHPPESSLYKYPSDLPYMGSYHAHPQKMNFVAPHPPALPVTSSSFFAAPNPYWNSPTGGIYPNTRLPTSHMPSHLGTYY
The method, boiled down:
as §1

The target of the next test is ELF1 (Homo sapiens, UniProt P32519 1-619). The method, boiled down: as §1
Another test concerns the target T5, EHF (Homo sapiens, UniProt Q9NZC4 1-300).
T5 sequence: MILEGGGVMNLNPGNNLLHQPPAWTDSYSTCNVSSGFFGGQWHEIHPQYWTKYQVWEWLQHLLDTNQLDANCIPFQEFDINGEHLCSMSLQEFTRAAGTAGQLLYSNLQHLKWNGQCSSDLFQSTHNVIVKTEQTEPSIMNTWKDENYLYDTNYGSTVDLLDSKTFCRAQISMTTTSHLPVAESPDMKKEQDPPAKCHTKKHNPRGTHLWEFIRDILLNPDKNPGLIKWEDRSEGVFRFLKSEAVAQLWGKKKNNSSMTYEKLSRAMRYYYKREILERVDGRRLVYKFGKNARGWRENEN
In outline: as §1

In the next test the target is SPI1 (Homo sapiens, UniProt P17947 1-270). The method, boiled down:
as §1

The target in another test is SPIB (Homo sapiens, UniProt Q01892 1-262). The method, boiled down:
as §1

A further test has as its target T6, ELK3 (Homo sapiens, UniProt P41970 1-407).
T6 sequence: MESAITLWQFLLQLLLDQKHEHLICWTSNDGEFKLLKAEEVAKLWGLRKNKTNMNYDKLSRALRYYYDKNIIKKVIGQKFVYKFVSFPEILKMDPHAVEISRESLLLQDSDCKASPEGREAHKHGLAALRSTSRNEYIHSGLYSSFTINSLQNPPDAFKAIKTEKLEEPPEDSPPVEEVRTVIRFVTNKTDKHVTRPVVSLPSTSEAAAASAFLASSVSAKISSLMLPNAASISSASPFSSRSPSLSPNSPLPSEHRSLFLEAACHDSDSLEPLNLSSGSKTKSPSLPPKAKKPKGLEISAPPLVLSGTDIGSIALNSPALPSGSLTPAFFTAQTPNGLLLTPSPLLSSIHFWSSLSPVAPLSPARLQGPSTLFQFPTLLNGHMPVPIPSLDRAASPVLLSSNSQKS
The method, boiled down:
as §1

Another test deals with T7, FEV (Homo sapiens, UniProt Q99581 1-238).
T7 sequence: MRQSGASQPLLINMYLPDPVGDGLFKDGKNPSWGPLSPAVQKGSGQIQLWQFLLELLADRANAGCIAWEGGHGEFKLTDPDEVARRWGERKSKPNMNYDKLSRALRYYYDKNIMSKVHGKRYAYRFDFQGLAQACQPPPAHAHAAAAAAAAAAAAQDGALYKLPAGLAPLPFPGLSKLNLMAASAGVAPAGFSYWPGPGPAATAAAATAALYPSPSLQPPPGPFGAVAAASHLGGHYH
The method, boiled down: as §1

The next test has as its target ETV5 (Homo sapiens, UniProt P41161 1-510). In outline:
as §1

In the next test the target is T8, SPIC (Homo sapiens, UniProt Q8N5J4 1-248).
T8 sequence: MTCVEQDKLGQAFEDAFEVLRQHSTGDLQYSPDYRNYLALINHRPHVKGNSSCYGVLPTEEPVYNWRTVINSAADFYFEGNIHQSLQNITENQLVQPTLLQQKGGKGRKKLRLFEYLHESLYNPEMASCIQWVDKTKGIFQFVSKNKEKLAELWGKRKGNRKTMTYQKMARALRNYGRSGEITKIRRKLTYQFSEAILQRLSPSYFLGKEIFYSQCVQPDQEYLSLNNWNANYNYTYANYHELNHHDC
In outline: as §1

For a further test, the target named is ELF4 (Homo sapiens, UniProt Q99607 1-663). In outline: as §1
The target of the next test is T9, ELK4 (Homo sapiens, UniProt P28324-2 1-405).
T9 sequence: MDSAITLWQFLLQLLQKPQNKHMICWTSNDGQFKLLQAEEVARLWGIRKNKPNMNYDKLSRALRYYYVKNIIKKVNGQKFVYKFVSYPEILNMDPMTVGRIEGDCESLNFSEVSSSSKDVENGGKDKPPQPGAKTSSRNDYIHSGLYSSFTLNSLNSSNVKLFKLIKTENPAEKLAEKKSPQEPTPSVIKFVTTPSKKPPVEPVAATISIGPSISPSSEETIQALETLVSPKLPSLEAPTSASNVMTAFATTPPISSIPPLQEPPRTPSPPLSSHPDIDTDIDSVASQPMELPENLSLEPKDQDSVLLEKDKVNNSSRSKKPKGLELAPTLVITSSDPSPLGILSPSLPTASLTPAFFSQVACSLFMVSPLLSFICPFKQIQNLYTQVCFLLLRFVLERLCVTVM
In outline: as §1

Another test has as its target T10, ETV2 (Homo sapiens, UniProt O00321 1-342).
T10 sequence: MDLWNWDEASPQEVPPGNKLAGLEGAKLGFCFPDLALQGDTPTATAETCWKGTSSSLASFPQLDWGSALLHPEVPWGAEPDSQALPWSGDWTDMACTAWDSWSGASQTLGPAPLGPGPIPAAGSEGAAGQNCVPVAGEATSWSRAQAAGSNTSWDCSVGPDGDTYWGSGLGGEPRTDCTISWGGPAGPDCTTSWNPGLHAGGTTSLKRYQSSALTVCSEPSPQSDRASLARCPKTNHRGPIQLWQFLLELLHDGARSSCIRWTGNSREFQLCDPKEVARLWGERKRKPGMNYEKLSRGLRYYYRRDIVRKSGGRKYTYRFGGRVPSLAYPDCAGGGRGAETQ
The method, boiled down: as §1

The next test has as its target T11, ELF3 (Homo sapiens, UniProt P78545 1-371).
T11 sequence: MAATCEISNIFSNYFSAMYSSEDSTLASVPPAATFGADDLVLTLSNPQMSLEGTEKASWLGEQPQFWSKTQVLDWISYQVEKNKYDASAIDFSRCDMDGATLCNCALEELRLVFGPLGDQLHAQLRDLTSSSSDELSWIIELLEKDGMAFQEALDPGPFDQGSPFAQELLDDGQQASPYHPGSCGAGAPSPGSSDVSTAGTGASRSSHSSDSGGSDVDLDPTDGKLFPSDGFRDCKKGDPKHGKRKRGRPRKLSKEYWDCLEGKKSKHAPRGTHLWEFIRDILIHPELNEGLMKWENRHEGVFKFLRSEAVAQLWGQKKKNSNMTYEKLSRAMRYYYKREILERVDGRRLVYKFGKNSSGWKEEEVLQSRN
In outline: as §1

The next test concerns the target ETV1 (Homo sapiens, UniProt P50549 1-477). In outline: as §1

Chain of ETV1 (P50549 whole entry): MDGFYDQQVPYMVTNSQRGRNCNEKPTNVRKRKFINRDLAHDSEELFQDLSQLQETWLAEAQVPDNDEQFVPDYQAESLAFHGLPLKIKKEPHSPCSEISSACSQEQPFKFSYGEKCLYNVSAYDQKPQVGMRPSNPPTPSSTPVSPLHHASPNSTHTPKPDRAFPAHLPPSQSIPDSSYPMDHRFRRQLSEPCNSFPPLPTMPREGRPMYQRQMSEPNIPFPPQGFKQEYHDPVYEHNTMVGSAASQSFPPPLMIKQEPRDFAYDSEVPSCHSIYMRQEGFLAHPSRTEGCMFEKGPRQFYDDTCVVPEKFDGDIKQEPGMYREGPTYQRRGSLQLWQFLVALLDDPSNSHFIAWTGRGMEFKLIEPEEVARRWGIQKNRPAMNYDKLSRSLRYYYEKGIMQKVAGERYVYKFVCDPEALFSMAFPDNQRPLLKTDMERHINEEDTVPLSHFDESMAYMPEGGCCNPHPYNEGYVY
Chain of ETV5 (P41161 whole entry): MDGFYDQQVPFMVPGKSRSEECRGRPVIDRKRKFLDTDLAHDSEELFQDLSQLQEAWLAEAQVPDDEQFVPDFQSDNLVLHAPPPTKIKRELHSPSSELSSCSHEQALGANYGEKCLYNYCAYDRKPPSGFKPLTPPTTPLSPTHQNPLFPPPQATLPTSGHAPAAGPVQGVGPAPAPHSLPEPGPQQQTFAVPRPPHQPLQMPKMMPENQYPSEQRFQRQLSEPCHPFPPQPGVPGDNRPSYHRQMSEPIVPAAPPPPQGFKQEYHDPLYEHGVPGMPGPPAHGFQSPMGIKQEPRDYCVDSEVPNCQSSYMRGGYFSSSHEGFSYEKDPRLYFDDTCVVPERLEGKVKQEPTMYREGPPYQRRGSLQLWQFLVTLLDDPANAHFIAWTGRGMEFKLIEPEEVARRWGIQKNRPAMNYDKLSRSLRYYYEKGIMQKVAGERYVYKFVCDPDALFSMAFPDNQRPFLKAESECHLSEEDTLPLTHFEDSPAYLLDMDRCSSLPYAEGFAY
Chain of ELF4 (Q99607 whole entry): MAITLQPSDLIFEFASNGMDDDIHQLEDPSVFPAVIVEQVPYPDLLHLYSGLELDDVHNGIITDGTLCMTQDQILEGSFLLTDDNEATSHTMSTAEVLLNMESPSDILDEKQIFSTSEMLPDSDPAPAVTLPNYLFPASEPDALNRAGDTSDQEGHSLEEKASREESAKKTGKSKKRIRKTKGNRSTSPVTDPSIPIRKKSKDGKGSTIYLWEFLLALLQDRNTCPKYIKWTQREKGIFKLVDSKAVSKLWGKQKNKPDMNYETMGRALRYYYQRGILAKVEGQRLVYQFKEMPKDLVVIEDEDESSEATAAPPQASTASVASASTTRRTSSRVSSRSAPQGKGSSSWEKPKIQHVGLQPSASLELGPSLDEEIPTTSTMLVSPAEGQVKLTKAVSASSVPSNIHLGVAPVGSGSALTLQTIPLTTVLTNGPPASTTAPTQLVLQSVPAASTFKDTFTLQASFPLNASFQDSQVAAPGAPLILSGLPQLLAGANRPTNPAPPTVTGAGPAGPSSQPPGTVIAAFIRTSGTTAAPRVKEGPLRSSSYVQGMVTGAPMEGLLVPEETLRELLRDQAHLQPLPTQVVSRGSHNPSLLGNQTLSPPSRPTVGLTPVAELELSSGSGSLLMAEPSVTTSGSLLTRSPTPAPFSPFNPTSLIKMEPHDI
Chain of SPIB (Q01892 whole entry): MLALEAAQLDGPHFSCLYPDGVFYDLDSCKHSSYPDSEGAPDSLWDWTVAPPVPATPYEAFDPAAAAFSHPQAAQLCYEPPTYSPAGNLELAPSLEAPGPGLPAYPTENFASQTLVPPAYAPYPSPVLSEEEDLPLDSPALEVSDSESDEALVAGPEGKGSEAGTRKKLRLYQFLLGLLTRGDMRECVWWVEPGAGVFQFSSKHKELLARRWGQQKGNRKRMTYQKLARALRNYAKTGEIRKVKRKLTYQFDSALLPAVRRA
Chain of ELF1 (P32519 whole entry): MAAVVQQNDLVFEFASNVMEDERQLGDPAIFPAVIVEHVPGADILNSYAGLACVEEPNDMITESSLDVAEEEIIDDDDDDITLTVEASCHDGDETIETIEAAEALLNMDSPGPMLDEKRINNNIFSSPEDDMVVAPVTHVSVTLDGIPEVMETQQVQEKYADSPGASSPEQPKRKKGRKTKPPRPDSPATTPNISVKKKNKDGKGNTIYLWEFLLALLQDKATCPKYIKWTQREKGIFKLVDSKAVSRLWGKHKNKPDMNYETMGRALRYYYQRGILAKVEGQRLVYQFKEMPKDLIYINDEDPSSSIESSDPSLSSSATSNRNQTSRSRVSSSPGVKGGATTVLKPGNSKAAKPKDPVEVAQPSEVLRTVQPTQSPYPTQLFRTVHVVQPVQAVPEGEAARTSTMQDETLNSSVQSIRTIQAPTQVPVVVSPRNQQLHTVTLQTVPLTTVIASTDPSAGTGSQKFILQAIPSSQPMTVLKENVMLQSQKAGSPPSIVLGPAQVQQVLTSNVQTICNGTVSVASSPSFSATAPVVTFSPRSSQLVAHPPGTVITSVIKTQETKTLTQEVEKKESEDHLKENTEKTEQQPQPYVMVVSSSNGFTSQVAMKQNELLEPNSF

In the case of CGTAAC, the binding signal is 1.19 fold enrichment (6-mer frequency, TF over GST control) with FLI1; 1.12 fold enrichment (6-mer frequency, TF over GST control) with ELK1; 1.17 fold enrichment (6-mer frequency, TF over GST control) with GABPA; 1.07 fold enrichment (6-mer frequency, TF over GST control) with ERG; 1.11 fold enrichment (6-mer frequency, TF over GST control) in the test with ELF1; 1.16 fold enrichment (6-mer frequency, TF over GST control) with EHF. Also, the binding signal with SPI1 was 1.08 fold enrichment (6-mer frequency, TF over GST control); in the test with SPIB it was 1.16 fold enrichment (6-mer frequency, TF over GST control); with ELK3, 1.07 fold enrichment (6-mer frequency, TF over GST control); with FEV, 1.09 fold enrichment (6-mer frequency, TF over GST control); with ETV5, 1.1 fold enrichment (6-mer frequency, TF over GST control); with SPIC it was 1.27 fold enrichment (6-mer frequency, TF over GST control). The binding signal with ELF4 is 1.23 fold enrichment (6-mer frequency, TF over GST control); with ELK4, 1.13 fold enrichment (6-mer frequency, TF over GST control); with ETV2, 1.12 fold enrichment (6-mer frequency, TF over GST control); in the test with ELF3, 1.18 fold enrichment (6-mer frequency, TF over GST control); with ETV1, 1.13 fold enrichment (6-mer frequency, TF over GST control).

As for ACCCCA, the binding signal was 1.05 fold enrichment (6-mer frequency, TF over GST control) in the test with FLI1; 1.12 fold enrichment (6-mer frequency, TF over GST control) in the test with ELK1; 1.15 fold enrichment (6-mer frequency, TF over GST control) with GABPA; 1.08 fold enrichment (6-mer frequency, TF over GST control) with ERG; 1.11 fold enrichment (6-mer frequency, TF over GST control) with ELF1; 1.11 fold enrichment (6-mer frequency, TF over GST control) with EHF. Moreover, the binding signal with SPI1 was 1.08 fold enrichment (6-mer frequency, TF over GST control); with SPIB it was 1.05 fold enrichment (6-mer frequency, TF over GST control); with ELK3 it was 1.02 fold enrichment (6-mer frequency, TF over GST control); with FEV it was 1.07 fold enrichment (6-mer frequency, TF over GST control); in the test with ETV5, 1.05 fold enrichment (6-mer frequency, TF over GST control); with SPIC, 1.15 fold enrichment (6-mer frequency, TF over GST control). Besides, the binding signal with ELF4 is 1.12 fold enrichment (6-mer frequency, TF over GST control); with ELK4, 1.2 fold enrichment (6-mer frequency, TF over GST control); with ETV2, 1.04 fold enrichment (6-mer frequency, TF over GST control); with ELF3, 1.04 fold enrichment (6-mer frequency, TF over GST control); with ETV1 it was 1.06 fold enrichment (6-mer frequency, TF over GST control).
